In PubChem BioAssay (Tox21):
Inconclusive results are not listed. The source made the active and inactive calls. Calls follow the shape of the dose curve; as a rule, active = well fitted curve in the direction sought with a large enough effect in the repeat runs; inconclusive = weak or mixed curves; inactive = no such curve, though single readings can be large; an effect the other way counts as inactive or inconclusive.

How the values were obtained:
[1] = qHTS RealTime-Glo MT Cell Viability Assay in HepG2 cells - 24 hour (AID 1224867); also: nearly all actives have a fitted effect of over 50% in size
Procedure, shortened: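 HepG2 suspension premixed with RealTime-Glo reagents is plated at 600 cells per well and left 5 h at 37 C/5% CO2. Compounds in DMSO then go in, and bioluminescence reflecting viable cell number is recorded over 40 h.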

[2] = A CellTox Green Cytotoxicity Assay to monitor cytotoxicity in HEK293 cells - 0 hour (AID 1224869); also: nearly all actives have a fitted effect of over 50% in size
Procedure, shortened: (§1)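 Read-out: fluorescence of a cell-impermeant cyanine dye staining DNA of dead cells, proportional to cytotoxicity. HEK293, 600 cells/well with reagent, compound (23 nL DMSO) added after 5 h; reads at 0, 8, 16, 24, 32, 40 h.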

[3] = qHTS RealTime-Glo MT Cell Viability Assay in HepG2 cells - 40 hour (AID 1224870); also: nearly all actives have a fitted effect of over 50% in size
Procedure, shortened: (§2)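 Real-time viability: cells seeded at 600 per well together with NanoLuc and cell-permeant prosubstrate, compounds added after 5 h incubation. Luminescence tracked at 0, 8, 16, 24, 32 and 40 h of exposure.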

[4] = A CellTox Green Cytotoxicity Assay to monitor cytotoxicity in HEK293 cells - 40 hour (AID 1224871); also: nearly all actives have a fitted effect of over 45% in size
Procedure, shortened: as §1

[5] = qHTS RealTime-Glo MT Cell Viability Assay in HEK293 cells - 16 hour (AID 1224872); also: top concentration of the series differs between compounds; nearly all actives have a fitted effect of over 50% in size
Procedure, shortened: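 Reads taken at 0, 8, 16, 24, 32 and 40 h from the same wells. HEK293 cells (600/well) carried RealTime-Glo reagents from seeding, with compound added after a 5 h settle at 37 C.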

[6] = qHTS RealTime-Glo MT Cell Viability Assay in HepG2 cells - 8 hour (AID 1224873); also: nearly all actives have a fitted effect of over 55% in size
Procedure, shortened: as §2

[7] = A CellTox Green Cytotoxicity Assay to monitor cytotoxicity in HEK293 cells - 24 hour (AID 1224875); also: series mostly up to about 77 µM; nearly all actives have a fitted effect of over 45% in size
Procedure, shortened: as §1

[8] = A CellTox Green Cytotoxicity Assay to monitor cytotoxicity in HepG2 cells - 16 hour (AID 1224876); also: nearly all actives have a fitted effect of over 45% in size
Procedure, shortened: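 HepG2, 600 cells/well premixed w/ CellTox Green; 5 h settle, 37 C/5% CO2; pintool cpd add (DMSO); 37 C, 40 h; fluorescence read at 0, 8, 16, 24, 32, 40 h.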

[9] = qHTS RealTime-Glo MT Cell Viability Assay in HEK293 cells - 40 hour (AID 1224874); details: RealTime-Glo luminescence; max response: stronger effect = lower value; also: nearly all actives have a fitted effect of over 50% in size
Procedure, shortened: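 Luminescence readout at each listed time point; HEK293, 600 cells/well, RealTime-Glo MT reagent added with cells; compounds pinned (23 nL in DMSO) after 5 h at 37 C; continuous culture at 37 C.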
% is scaled to controls: 0 for no effect and ±100 for the full control effect.

O=C(CN1CCN(Cc2ccc3c(c2)OCO3)CC1)N1c2ccccc2Sc2ccccc21
inactive: outcome [1] | Potency [2] | outcome [3] | Potency [4] | Potency [5] | outcome [6] | Potency [7] | Potency [8]

CCCCCCCCCCCCOC(C)=O
inactive: outcome [1] | Potency [2] | outcome [3] | Potency [4] | Potency [5] | outcome [6] | Potency [7] | Potency [8]

COc1cccc2sc(N)nc12
inactive: outcome [1] | Potency [2] | outcome [3] | Potency [4] | outcome [6] | max response [9] -6.71% | Potency [7] | Potency [8]

CC(C)(c1ccc(Oc2ccc3c(c2)C(=O)OC3=O)cc1)c1ccc(Oc2ccc3c(c2)C(=O)OC3=O)cc1
inactive: outcome [1] | Potency [2] | outcome [3] | Potency [4] | outcome [6] | max response [9] 19.4% | Potency [7] | Potency [8]

CCCCCCCCC(=O)OCC
inactive: outcome [1] | Potency [2] | Potency [4] | Potency [5] | outcome [6] | max response [9] 9.15% | Potency [7] | Potency [8]

O=CN1CCOCC1
inactive: outcome [1] | Potency [2] | Potency [4] | Potency [5] | outcome [6] | max response [9] 10.7% | Potency [7] | Potency [8]
